HT1080NT lethal – kills 2HG-producing HT-1080-NT fibrosarcoma cells. Potency, µM (doses to about 46.1 µM), inactives show top-dose activity, negative = less viability, hits mostly cytotoxic. 360,000 compounds, 1.6% hits. HT-1080-NT fibrosarcoma viability, CellTiter-Glo ATP luminescence, 48 h. AID 686970;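 further: NT is the 2HG producing partner of a matched IDH1 knockdown line; potency means the concentration at half of the fitted maximal effect; 0% = DMSO-treated cells and -100% = media-only wells without cells; nearly all actives have a fitted effect of over 55% in size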
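750 cells/well, RPMI + 5% FBS; 2 h settle, compound pin-transfer, 48 h at 37 degrees C. CellTiter-Glo 10 min RT, luminescence. Normalized to DMSO and media-only wells.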
TDP1 cell CPT – DT40-hTDP1 cell growth loss with CPT; chicken DT40 Tdp1-/-;hTDP1 cells + 20 nM CPT, ATP luminescence, 48 h; Potency, µM (series often up to 46.2 µM), for the others: at the highest dose activity change, negative = growth inhibition, actives largely listed as inhibitors; 420,000 compounds, 12% hits; AID 686979; further: potency means the concentration at half of the fitted maximal effect; nearly all actives have a fitted effect of over 55% in size
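Cell growth measured by CellTiter-Glo luminescence after a minimum 48 h, 37 C compound exposure with 20 nM CPT in Tdp1-knockout DT40 cells stably expressing hTDP1, seeded 400/well; qHTS titration format.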
ELG1 DNA repair – blocks ELG1-dependent DNA repair in HEK293T cells. HEK293T ELG1-luciferase reporter, luminescence, 16 h; DNA damage induced by 5-fluorouridine. 330,000 compounds, 2.3% hits. AID 504467. Potency, µM (doses to about 46.1 µM), for the others: at the top dose activity change, negative = inhibition, hits mostly inhibitors; further: potency means the concentration at half of the fitted maximal effect; nearly all actives have a fitted effect of over 55% in size
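Overnight (16 hr) co-exposure of 2,000 cells/well to 5-fluorouridine and compound at 37 °C preceded detection. Luciferase was quantified via ONE-Glo luminescence; loss of signal denotes inhibition.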
DT40 TDP1 no CPT – qHTS for Inhibitors of human tyrosyl-DNA phosphodiesterase 1 (TDP1): qHTS in cells in absence of CPT. DT40 Tdp1-/- hTDP1 cells, no CPT, ATP luminescence, 48 h. Potency, µM (series often up to 46.2 µM), without a hit: at the top dose activity change, negative = growth inhibition, hits mostly inhibitors. 420,000 compounds, 15% hits; further: potency means the concentration at half of the fitted maximal effect; nearly all actives have a fitted effect of over 55% in size
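Growth of hTDP1-complemented DT40 Tdp1-knockout cells is measured by ATP luminescence after at least 48 hr compound exposure at 37 °C, with DMSO substituting for the 20 nM CPT used in the parallel screen.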
IL1B secr inh – inhibitors of inflammasome signaling (IL-1 beta secretion) | THP-1 LPS/ATP IL-1B secretion, AlphaLISA, 16 h; stronger effect = lower value | AID 743279 | activity change, % at 57.5 µM | 360,000 compounds, 4.7% hits; in the data active means activity change below about -50%; inconclusive means mostly about -30% to -49%
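THP-1 cells pretreated 1 hr with compounds (up to 57.5 uM final), then stimulated with LPS (250 ng/mL final) plus ATP (1.25 mM final); secreted IL-1B measured by AlphaLISA after 16 hr, decreased signal indicating inhibition.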
HT1080 IDH1KD tx – kills HT-1080 cells with IDH1 knockdown; HT-1080 IDH1 knockdown viability, ATP luminescence, 48 h; Potency, µM (series often up to 46.1 µM), without a hit: top-dose activity, negative = toxicity, hits mostly cytotoxic; 360,000 compounds, 2% hits; AID 686971;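 further: potency means the concentration at half of the fitted maximal effect; 0% = DMSO wells and -100% = cell-free medium wells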
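HT-1080-IDH1KD cells (IDH1 knocked down), 750/well in RPMI with 5% FBS, treated with compound 48 h at 37 degrees C. Viability by CellTiter-Glo luminescence, normalised to DMSO and no-cell wells; concentration-response curves classed.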
* hit, by the source's call; ? = inconclusive; / = no result given; [ ] = remark or other dose. Hits are enriched below; roughly 19% of the tested compounds scored in any of these assays. Unless noted, the call rests on the fitted dose curve; in most records, active means well fitted curve in the direction sought with a large enough effect; inconclusive means small, poorly fitted or top-dose-only effect, or another doubt; inactive means no such curve, though single readings can be large; an effect the other way counts as inactive or inconclusive. Unless noted, on the % scale 0 is the no-effect control and ±100 the full control effect.

SMILES	HT1080NT lethal	TDP1 cell CPT	ELG1 DNA repair	DT40 TDP1 no CPT	IL1B secr inh	HT1080 IDH1KD tx
OC(c1ccc(F)cc1)c1nc(-c2cccc(F)c2)cs1 (stereo unspecified)	-16.0%	?	/	?	-18.2	-12.5%
COC(=O)c1ccc(NC(=O)CSc2nn3c(=O)c(C)nnc3s2)cc1	-3.6%	-16.5%	?	-29.4%	11.3	0.9%
COc1ccc(OC)c(/C=C/C(=O)Nc2ccc3c(c2)CCC3)c1	-2.2%	?	2.0%	?	-5.4	-9.3%
CCOc1cc(/C=C2/N=C(c3ccc4c(c3)OCO4)OC2=O)ccc1OC(C)=O	-3.2%	?	11.1%	?	-23.1	-0.5%
Cc1cccc(-c2nnc(-c3cccc(NC(=O)Cc4cccs4)c3)o2)c1	?	18.4µM*	?	14.6µM*	?	?
Cc1[nH]c(=O)c(C#N)cc1-c1ccc2nccn2c1	/	-7.9%	/	-1.9%	/	/
CC(C)(C(=O)N1CCC1(C)C(=O)NS(=O)(=O)c1cccc(Cl)c1)c1ccccc1 (stereo unspecified)	-0.8%	-3.1%	/	-6.4%	1.0	0.4%
COc1ccc(C(=O)C[n+]2cccc3cc(Cl)ccc32)cc1	/	?	/	15.8µM*	/	/
CC(=O)Nc1cccc(NC(=O)COc2ccccc2C)c1	0.1%	11.6µM*	18.1%	-69.5%	-5.1	-7.6%
O=C(CN1C(=O)C2(SCC(=O)N2c2ccccc2)c2ccccc21)Nc1ccccc1C(F)(F)F (stereo unspecified)	/	23.1µM*	/	?	/	/
CC(C)c1ccc(NC(=O)C2(C)Cc3c(-c4cccc(C(F)(F)F)c4)ccnc3O2)cc1 (stereo unspecified)	-3.4%	16.4µM*	/	?	-19.2	-22.5%
CCCS(=O)(=O)NCc1c(C)ncc2c1CCN(C(=O)c1ccc(Cl)cc1)C2	/	-3.3%[9.04 µM]	/	-15.7%	/	/
O=C(CSc1ccccc1)Nc1ccc2c(c1)OCCO2	5.7%	2.0%	?	10.2%	-1.6	0.7%
Cc1cc(C(=O)N/N=C/c2ccc(O)c(O)c2O)c(C)n1-c1ccccc1	?	4.61µM*	?	3.26µM*	98.7	?
Cc1ccc(CSCCNC(=O)c2ccc(Cl)c(S(=O)(=O)N3CCOCC3)c2)cc1	-2.0%	?	23.1µM*	18.4µM*	-10.2	-25.5%
COc1ccc(O)c(CN2CC3CCC(CC3)C2)c1	7.8%	23.1µM*	/	?	-9.3	7.1%
Cc1noc(C)c1C(=O)N1CCC2(CC1)CCN(c1ncccn1)CC2	/	-27.2%	/	-15.6%	/	/
CCCCCCCCN1C(=O)[C@H](CC(=O)NCc2ccc(C)o2)C[C@@]2(C(=O)OC)CC(C)(C)CC=C12	?	11.6µM*	/	8.2µM*	-70.8*	?
OCc1ccc(-c2cccc3nccn23)cc1	33.4%	4.7%	/	-13.7%	2.1	0.5%
CN1N=C(C(C)(C)C)CC1=O	?	23.9%	-11.2%	-0.1%	/	18.4µM*
Cc1c(C(=O)NCC(c2ccco2)N(C)C)oc2c(Cl)cccc12 (stereo unspecified)	-3.3%	?	8.0%	?	-3.0	7.1%
COc1cccc(OCC(=O)NC2CC(=O)N(c3cccc(OC)c3)C2)c1 (stereo unspecified)	/	-9.6%	/	-15.2%	/	/
O=C(COc1cccc(C(F)(F)F)c1)Nc1cccc(S(=O)(=O)NC2=NCCCCC2)c1	-12.6%	23.1µM*	/	25.9µM*	-17.1	-4.4%
Cc1ccccc1NC(=O)C1CCCN(c2ncnc3onc(-c4ccc(F)cc4)c23)C1 (stereo unspecified)	1.6%	?	-10.8%	-29.9%	5.9	-12.8%
COc1ccc(CNC(=O)[C@H](C)NC(=O)C2CCN(S(=O)(=O)c3ccccc3)CC2)cc1	-0.3%	-14.5%	7.8%	-2.7%	32.4	6.1%
SMILES	HT1080NT lethal	TDP1 cell CPT	ELG1 DNA repair	DT40 TDP1 no CPT	IL1B secr inh	HT1080 IDH1KD tx
CC1CN(C(=S)Nc2cccc([N+](=O)[O-])c2)CC(C)O1 (stereo unspecified)	-2.2%	2.5%	-18.6%	0.8%	0.0	5.3%
COC(=O)[C@H]1C[C@H](O)CN1S(=O)(=O)c1ccc(Br)cc1F	1.7%	-4.3%	0.3%	-1.5%	-6.5	-0.3%
CCOc1ccc(NC(=O)CC2CC(C)(C)OC2=O)cc1 (stereo unspecified)	12.3%	-0.8%	5.0%	-9.3%	6.1	8.4%
Cn1c(=O)oc2cc(S(=O)(=O)N3CCCC(C(=O)N4CC=C(c5ccccc5)CC4)C3)ccc21 (stereo unspecified)	/	/	5.8µM*	/	/	/
CC1CCCN(Cc2c(O)ccc3c(=O)c(-c4ccccc4Cl)c(C(F)(F)F)oc23)C1 (stereo unspecified)	/	0.8%	/	0.2%	/	/
C#CCOc1ccc(Cl)cc1/C=C1/C(=O)ON=C1C	-29.4%	23.1µM*	-4.0%	?	50.4	-8.5%
CN(C)CCNC(=O)COc1ccc(C23CC4CC(CC(C4)C2)C3)cc1	?	25.9µM*	10.3%	20.6µM*	-59.2*	?
COc1ccc(CNC(=O)c2cc(-c3cccc(Cl)c3)on2)cc1	/	?	/	-29.2%	/	/
CCCOc1ccccc1/C=C1/C(=O)ON=C1C	6.3%	?	?	?	-52.0*	2.7%
COc1ccccc1-c1cc(C(=O)NCCCN2CCOCC2)no1	16.1%	-15.0%	?	-16.5%	-7.4	7.6%
O=c1c2cc(N3CCOCC3)ccc2[nH]c(=S)n1CCCN1CCCCC1	2.7%	6.4%	1.6%	3.0%	-15.9	11.2%
O=C1CCCC2=C1C(c1ccc3c(c1)OCO3)c1c([nH]n(-c3ccccc3)c1=O)N2 (stereo unspecified)	-14.7%	-19.7%	10.0%	13µM*	-8.9	-16.6%
CCOc1ccc(NS(=O)(=O)c2ccc(C(=O)N3CCCC(C)C3)cc2)cc1 (stereo unspecified)	-20.6%	16.4µM*	-18.8%	16.4µM*	49.6	-24.5%
COc1cc(C=NNc2ccc(S(=O)(=O)Nc3ccccc3C(=O)O)cc2[N+](=O)[O-])ccc1O	0.1%	3.1%	-8.1%	-1.5%	7.1	0.0%
CCO[C@@H]1OC(C(=O)N2CCN(Cc3ccc4c(c3)OCO4)CC2)=C[C@H](c2ccc(C(F)(F)F)cc2)[C@H]1CCCO	?	16.4µM*	-17.3%	20.6µM*	-60.1*	?
